Source: PubChem BioAssay
The source made the active and inactive calls. Unless noted, how the calls were made is not given here.

Legend:
[1] = compounds binding Alexa647 anti-His antibody – biochemical, small-molecule microarray, 635 nm fluorescence, artefact control for SMM control protein annotation, primary screen (AID 1128); details: higher = more signal;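 further: score merges feature fluorescence with signal-to-noise for each printed compound spot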
[2] = tested on: Human papillomavirus type 1a E7 protein (residues 1-88); assay: HPV1a E7 small-molecule binders, primary screen, biochemical, small-molecule microarray, residues 1-88, 635 nm (AID 1129); details: small-molecule microarray binding, fluorescence 635 nm; higher = more signal
[3] = target: Focal adhesion kinase 1 (Homo sapiens) (UniProt Q05397); assay: PTK2 protein binding on printed compound slides – biochemical, small-molecule microarray, 635/667 nm fluorescence, BSA, DTT, primary screen (AID 1130); details: 635 nm fluorescence, higher = more signal;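 further: composite of spot emission at 667 nm and signal to noise over triplicate slides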
Sequence of Focal adhesion kinase 1 (Homo sapiens) (Q05397 whole entry, looked up): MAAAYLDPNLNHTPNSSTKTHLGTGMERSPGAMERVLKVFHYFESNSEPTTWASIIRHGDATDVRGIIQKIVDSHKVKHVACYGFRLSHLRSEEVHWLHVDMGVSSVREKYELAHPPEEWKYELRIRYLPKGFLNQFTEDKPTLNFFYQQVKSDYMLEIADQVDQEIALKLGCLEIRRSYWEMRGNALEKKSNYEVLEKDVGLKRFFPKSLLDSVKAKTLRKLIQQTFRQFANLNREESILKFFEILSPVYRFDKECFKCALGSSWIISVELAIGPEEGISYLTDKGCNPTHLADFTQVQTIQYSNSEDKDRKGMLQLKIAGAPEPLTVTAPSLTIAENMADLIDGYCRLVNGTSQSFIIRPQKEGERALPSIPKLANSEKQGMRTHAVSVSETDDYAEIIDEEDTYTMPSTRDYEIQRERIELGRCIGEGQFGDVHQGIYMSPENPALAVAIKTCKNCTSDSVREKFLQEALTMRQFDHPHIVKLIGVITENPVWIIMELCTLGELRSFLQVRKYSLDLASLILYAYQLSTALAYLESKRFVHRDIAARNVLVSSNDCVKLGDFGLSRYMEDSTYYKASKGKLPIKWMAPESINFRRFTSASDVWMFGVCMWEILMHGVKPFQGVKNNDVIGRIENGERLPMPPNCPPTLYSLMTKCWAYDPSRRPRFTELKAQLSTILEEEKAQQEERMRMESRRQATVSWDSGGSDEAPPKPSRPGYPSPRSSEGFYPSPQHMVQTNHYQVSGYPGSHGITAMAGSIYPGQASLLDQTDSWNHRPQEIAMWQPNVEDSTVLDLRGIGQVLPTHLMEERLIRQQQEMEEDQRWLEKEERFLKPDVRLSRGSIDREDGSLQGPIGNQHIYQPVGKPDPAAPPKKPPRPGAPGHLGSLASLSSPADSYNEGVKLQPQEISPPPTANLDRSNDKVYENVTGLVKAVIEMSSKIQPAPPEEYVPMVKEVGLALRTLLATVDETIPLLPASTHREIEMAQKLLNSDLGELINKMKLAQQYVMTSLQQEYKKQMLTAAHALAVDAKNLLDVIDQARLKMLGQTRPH

[4] = tested on: Fibrinogen (Alexa647-labelled); assay: Alexa647-fibrinogen binding to printed small molecules – biochemical, small-molecule microarray, 635/667 nm fluorescence, artefact control for SMM control-protein annotation, profiling panel (AID 1131); details: fibrinogen-A647 binding fluorescence, higher = more signal;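 further: z-score merges 667 nm fluorescence with per-spot signal-to-noise over triplicate slides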
[5] = target: Follistatin (Homo sapiens) (UniProt P19883); assay: FST protein binding to printed compounds – biochemical, small-molecule microarray, 635/667 nm fluorescence, primary screen (AID 1132); details: 635 nm fluorescence, higher = more signal
Sequence of Follistatin (Homo sapiens) (P19883 whole entry, looked up): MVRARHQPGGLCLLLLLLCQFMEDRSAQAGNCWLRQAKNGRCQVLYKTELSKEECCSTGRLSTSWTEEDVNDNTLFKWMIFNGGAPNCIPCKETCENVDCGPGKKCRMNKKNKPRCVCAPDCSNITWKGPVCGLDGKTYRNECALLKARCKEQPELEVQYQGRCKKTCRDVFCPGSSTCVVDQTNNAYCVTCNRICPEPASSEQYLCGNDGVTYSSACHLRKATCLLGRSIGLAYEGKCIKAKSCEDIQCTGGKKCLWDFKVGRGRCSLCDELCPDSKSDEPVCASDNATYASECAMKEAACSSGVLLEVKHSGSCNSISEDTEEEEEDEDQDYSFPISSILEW

[6] = target: Fibroblast growth factor 2 (Homo sapiens) (UniProt P09038); assay: basic fibroblast growth factor binding to printed compounds – biochemical, small-molecule microarray, 635/667 nm fluorescence, primary screen (AID 1133); details: FGF2, fluorescence 635/667, higher = more signal
Sequence of Fibroblast growth factor 2 (Homo sapiens) (P09038 whole entry, looked up): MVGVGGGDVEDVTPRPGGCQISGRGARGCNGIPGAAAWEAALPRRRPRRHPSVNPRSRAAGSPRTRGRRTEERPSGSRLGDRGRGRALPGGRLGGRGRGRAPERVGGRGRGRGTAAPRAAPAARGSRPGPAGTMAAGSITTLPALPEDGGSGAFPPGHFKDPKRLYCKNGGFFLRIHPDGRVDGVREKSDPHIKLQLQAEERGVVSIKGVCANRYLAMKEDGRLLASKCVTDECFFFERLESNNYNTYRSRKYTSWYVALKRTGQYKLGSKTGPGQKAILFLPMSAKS

[7] = JC-1 mitochondrial potential readout, lung cancer cells – cell-based, A549, JC-1 fluorescence, basal, 24 h, 100 nL, profiling panel (AID 1138); details: higher = more signal;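 further: A549 lung adenocarcinoma cells under basal conditions with no added stimulus; test concentration not given here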
Lefty1 = Lefty1 protein binding to printed compounds – biochemical, small-molecule microarray, 635/667 nm fluorescence, primary screen (AID 1139); details: fluorescence 635/667, higher = more signal
[8] = tested on: wheat germ agglutinin (Triticum aestivum), Alexa647-labelled; assay: Alexa647-WGA lectin binding to printed small molecules – biochemical, small-molecule microarray, 635/667 nm fluorescence, artefact control for SMM control-protein annotation, profiling panel (AID 1140); details: WGA-A647 binding, 635 nm fluorescence, higher = more signal;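 further: score merges 667 nm feature emission with signal to noise over triplicate slides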
[9] = target: Luciferin 4-monooxygenase (Photinus pyralis) (UniProt P08659); assay: inhibition of purified Photinus pyralis luciferase – biochemical, luminescence, purified enzyme, 2006 set, primary screen (AID 1141); details: purified firefly luciferase, SteadyGlo luminescence, 30 min; higher = more signal, called active from +8 up or from −8 down;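 further: cell-free assay with purified firefly luciferase at 100 ng per well in PBS; test concentration not given here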
Sequence of Luciferin 4-monooxygenase (Photinus pyralis) (P08659 whole entry, looked up): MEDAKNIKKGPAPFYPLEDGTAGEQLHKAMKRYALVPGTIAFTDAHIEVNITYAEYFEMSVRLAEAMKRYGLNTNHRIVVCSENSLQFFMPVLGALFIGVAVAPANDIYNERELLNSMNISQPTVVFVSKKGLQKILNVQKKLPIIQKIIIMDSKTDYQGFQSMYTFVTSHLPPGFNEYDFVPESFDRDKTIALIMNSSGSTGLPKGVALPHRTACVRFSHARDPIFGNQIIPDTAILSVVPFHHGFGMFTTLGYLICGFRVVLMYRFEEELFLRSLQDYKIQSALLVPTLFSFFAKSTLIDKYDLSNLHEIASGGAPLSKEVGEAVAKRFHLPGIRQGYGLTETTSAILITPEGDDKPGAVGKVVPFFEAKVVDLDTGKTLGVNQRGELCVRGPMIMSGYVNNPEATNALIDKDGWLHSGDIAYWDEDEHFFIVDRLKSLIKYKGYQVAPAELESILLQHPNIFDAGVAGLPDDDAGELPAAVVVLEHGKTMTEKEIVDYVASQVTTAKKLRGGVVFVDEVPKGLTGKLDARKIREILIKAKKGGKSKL

[10] = tested on: Wnt5a (protein binding on small-molecule microarray); assay: small molecules binding Wnt5a protein – biophysical, small-molecule microarray, 635/667 nm fluorescence, primary screen (AID 1142); details: 635 nm fluorescence, higher = more signal;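 further: fluorescence read at 667 nm with signal to noise per printed feature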
[11] = ATP-based viability of Huh7 replicon cells – cell-based, CellTiter-Glo luminescence, basal, 48 h, cytotoxicity control for HCV replication inhibitor project, primary screen (AID 1143); details: higher = more signal, called active from +8 up or from −8 down;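 further: Huh7 hepatoma cells carrying a hepatitis C replication reporter with no stimulus; test concentration not given here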
[12] = Pseudomonas biofilm growth suppression – PAO1 strain, BacTiter-Glo luminescence, LB-PBS, primary screen (AID 1144); details: P. aeruginosa PAO1 biofilm, 12 h, higher = more signal
[13] = basal CRE-LacZ reporter activity in PC12 – cell-based, unstimulated, primary screen (AID 1145); details: no forskolin, luminescence, 4.5 h, higher = more signal, called active from +8 up or from −8 down
[14] = forskolin-driven CRE-LacZ activity in PC12 – cell-based, CRE-LacZ reporter, forskolin-stimulated, primary screen (AID 1146); details: luminescence, 4.5 h, higher = more signal, called active from +8 up or from −8 down;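 further: PC12 cells with 6xCRE LacZ reporter stimulated by forskolin 10 µM; beta-galactosidase reporter signal reflecting CREB driven transcription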
[15] = target: Streptavidin (Streptomyces avidinii) (UniProt P22629); assay: compounds binding control protein streptavidin – biophysical, small-molecule microarray, 635/667 nm fluorescence, artefact control for SMM compound annotation, primary screen (AID 1147); details: higher = more signal;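 further: signal reflects streptavidin binding to arrayed compounds as a control protein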
Sequence of Streptavidin (Streptomyces avidinii) (P22629 whole entry, looked up): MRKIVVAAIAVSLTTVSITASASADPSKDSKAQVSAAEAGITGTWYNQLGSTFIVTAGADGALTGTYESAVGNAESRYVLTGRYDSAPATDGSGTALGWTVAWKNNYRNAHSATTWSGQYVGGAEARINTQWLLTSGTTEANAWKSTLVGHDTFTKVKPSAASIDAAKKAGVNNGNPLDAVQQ

[16] = probe aInhba binding on compound microarray – biochemical, small-molecule microarray, 635/667 nm fluorescence, primary screen (AID 1148); details: higher = more signal;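 further: score merges 667nm spot fluorescence with signal-to-noise for antibody binding to printed compounds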
Torsin-1A (Homo sapiens) [17] = target: Torsin-1A (Homo sapiens) (UniProt O14656); assay: TOR1A wild-type binding on microarray – cell lysate, small-molecule microarray, lysate, 635/667 nm, primary screen (AID 1149); details: COS7 hTOR1A-WT lysate, 635 nm fluorescence, higher = more signal
Sequence of Torsin-1A (Homo sapiens) (O14656 whole entry, looked up): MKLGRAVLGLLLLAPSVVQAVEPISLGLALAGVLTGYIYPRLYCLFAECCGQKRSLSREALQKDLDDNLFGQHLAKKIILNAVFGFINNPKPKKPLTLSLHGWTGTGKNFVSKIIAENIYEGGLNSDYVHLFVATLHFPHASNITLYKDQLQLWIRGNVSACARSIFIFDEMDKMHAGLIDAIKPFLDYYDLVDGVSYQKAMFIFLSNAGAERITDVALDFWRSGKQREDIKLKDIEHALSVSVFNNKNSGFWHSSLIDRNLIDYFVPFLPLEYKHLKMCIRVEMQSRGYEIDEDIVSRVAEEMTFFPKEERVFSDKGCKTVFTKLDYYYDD

Torsin-1A (Homo sapiens) [18] = target: Torsin-1A (Homo sapiens) (UniProt O14656); assay: torsin A mutant lysate binding on microarrays – cell lysate, small-molecule microarray, COS7 lysate, 635/667 nm fluorescence, primary screen (AID 1150); details: COS7 hTOR1A mutant lysate, 635 nm fluorescence, higher = more signal;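 further: score pools 667 nm emission and signal to noise measuring lysate protein binding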
[19] = tested on: Sonic hedgehog protein (Shh); assay: Sonic hedgehog microarray binding compounds – biochemical, small-molecule microarray, 635/667 nm fluorescence, primary screen (AID 1151); details: 635 nm fluorescence, higher = more signal;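 further: Shh protein binding to compounds spotted on small-molecule microarray slides; score combines spot fluorescence intensity with signal-to-noise across triplicate slides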

CN(C)C(=O)[C@@]1(Cc2ccccc2)COC(c2ccc(OCCCO)cc2)=N1
composite z-score [1]: 0.468
composite z-score [2]: 0.672
composite z-score [3]: 0.292
composite z-score [4]: 0.414
composite z-score [5]: -0.13
composite z-score [6]: -0.0827
z-score [7]: 1.18
composite z-score (Lefty1): -1.51
composite z-score [8]: 0.298
z-score [9]: -2.68 (inactive)
composite z-score [10]: -0.243
z-score [11]: -2.58 (inactive)
z-score [12]: 0.59 (inactive)
z-score [13]: 1.74 (inactive)
z-score [14]: -1.3 (inactive)
composite z-score [15]: 0.142
composite z-score [16]: -0.661
composite z-score (Torsin-1A (Homo sapiens) [17]): 0.0565
composite z-score (Torsin-1A (Homo sapiens) [18]): -0.22
composite z-score [19]: -0.618

COc1cc2c(cc1O)C(c1cccs1)N(Cc1sc3ccccc3c1Cl)CC2 (stereo not given)
composite z-score [1]: 2.64
composite z-score [2]: 1.28
composite z-score [3]: 0.379
composite z-score [4]: 1.01
composite z-score [5]: 1.14
composite z-score [6]: 0.841
z-score [7]: -0.702
composite z-score (Lefty1): 0.72
composite z-score [8]: 1.19
z-score [9]: -0.42 (inactive)
composite z-score [10]: 0.702
z-score [11]: -2.5 (inactive)
z-score [12]: 0.546 (inactive)
z-score [13]: -0.141 (inactive)
z-score [14]: 0.93 (inactive)
composite z-score [15]: 1.64
composite z-score [16]: 0.122
composite z-score (Torsin-1A (Homo sapiens) [17]): 1.43
composite z-score (Torsin-1A (Homo sapiens) [18]): 1.56
composite z-score [19]: 0.953

C=CCC(OC(C)=O)[C@@H]1[C@@H](N(Cc2cccc3ccccc23)C(=O)c2cccc3ccccc23)c2cc(OCCCO)ccc2N1C(=O)c1ccc2ccccc2c1 (stereo not given in full)
composite z-score [1]: 0.279
composite z-score [2]: 0.18
composite z-score [3]: -0.0836
composite z-score [4]: 0.0439
composite z-score [5]: 1.14
composite z-score [6]: 0.061
z-score [7]: -0.348
composite z-score (Lefty1): 0.11
composite z-score [8]: -0.223
z-score [9]: 1.48 (inactive)
composite z-score [10]: -0.23
z-score [11]: -2.35 (inactive)
z-score [12]: 0.311 (inactive)
z-score [13]: -1.1 (inactive)
z-score [14]: 1.03 (inactive)
composite z-score [15]: -0.0629
composite z-score [16]: -0.0288
composite z-score (Torsin-1A (Homo sapiens) [17]): 0.0265
composite z-score (Torsin-1A (Homo sapiens) [18]): -0.252
composite z-score [19]: 0.49

CC(C)CCC[C@@H](C)[C@H]1CC[C@@]2(C)C3=C(CC[C@]12C)[C@@]1(C)CC[C@H](OC(=O)c2ccccc2)C(C)(C)C1CC3 (stereo not given in full)
composite z-score [1]: 0.226
composite z-score [2]: 0.29
composite z-score [3]: -0.0586
composite z-score [4]: 0.816
composite z-score [5]: 0.438
composite z-score [6]: 0.288
z-score [7]: 0.442
composite z-score (Lefty1): 0.591
composite z-score [8]: 0.134
z-score [9]: -0.0355 (inactive)
composite z-score [10]: 0.0964
z-score [11]: -1.16 (inactive)
z-score [12]: -1.65 (inactive)
z-score [13]: 0.581 (inactive)
z-score [14]: -0.653 (inactive)
composite z-score [15]: 0.18
composite z-score [16]: -0.178
composite z-score (Torsin-1A (Homo sapiens) [17]): 0.316
composite z-score (Torsin-1A (Homo sapiens) [18]): 0.171
composite z-score [19]: 0.364

COC(=O)C1=CC(CCCO)=CC(C)N(Cc2cccc(OC(F)(F)F)c2)C=C1C(=O)OC (stereo not given)
composite z-score [1]: 0.178
composite z-score [2]: 0.702
composite z-score [3]: 0.955
composite z-score [4]: -0.269
composite z-score [5]: -0.278
composite z-score [6]: -0.807
z-score [7]: 0.142
composite z-score (Lefty1): -0.0105
composite z-score [8]: 1.11
z-score [9]: 0.347 (inactive)
composite z-score [10]: 0.145
z-score [11]: -1.07 (inactive)
z-score [12]: -0.117 (inactive)
z-score [13]: -0.168 (inactive)
z-score [14]: 0.308 (inactive)
composite z-score [15]: 0.747
composite z-score [16]: -0.001
composite z-score (Torsin-1A (Homo sapiens) [17]): -0.148
composite z-score (Torsin-1A (Homo sapiens) [18]): 0.47
composite z-score [19]: -0.681

COC(=O)[C@@]1(Cc2ccc(OC)cc2)[C@H]2c3cc(C(=O)N4CCCC4)n(Cc4ccc(OC(F)(F)F)cc4)c3C[C@H]2CN1C(=O)c1ccccc1
composite z-score [1]: 1.36
composite z-score [2]: -0.376
composite z-score [3]: -0.438
composite z-score [4]: 1
composite z-score [5]: 0.451
composite z-score [6]: -0.702
z-score [7]: 0.691
composite z-score (Lefty1): -0.683
composite z-score [8]: 1.09
z-score [9]: 2.03 (inactive)
composite z-score [10]: 0.622
z-score [11]: -3.34 (inactive)
z-score [12]: 0.488 (inactive)
z-score [13]: -0.565 (inactive)
z-score [14]: -0.239 (inactive)
composite z-score [15]: 1.73
composite z-score [16]: 0.0925
composite z-score (Torsin-1A (Homo sapiens) [17]): -1.04
composite z-score (Torsin-1A (Homo sapiens) [18]): -0.89
composite z-score [19]: -1.05

CC(C)=CCCC(C)=CC(O)C1C=CC2C(=O)N(c3ccccc3)C(=O)C2N1Nc1ccccc1F (stereo not given)
composite z-score [1]: 1.55
composite z-score [2]: 1.03
composite z-score [3]: 0.789
composite z-score [4]: 0.988
composite z-score [5]: 0.462
composite z-score [6]: -0.617
z-score [7]: -0.4
composite z-score (Lefty1): 0.278
composite z-score [8]: 0.327
z-score [9]: 2 (inactive)
composite z-score [10]: 0.151
z-score [11]: -2.83 (inactive)
z-score [12]: -1.45 (inactive)
z-score [13]: -0.0228 (inactive)
z-score [14]: 0.358 (inactive)
composite z-score [15]: 1.17
composite z-score [16]: 0.0047
composite z-score (Torsin-1A (Homo sapiens) [17]): -0.216
composite z-score (Torsin-1A (Homo sapiens) [18]): -0.0306
composite z-score [19]: 0.396

COCC(=C=CC[C@@H](O)c1cccc(OCCO)c1)CCO
composite z-score [1]: -0.128
composite z-score [2]: -0.113
composite z-score [3]: -0.128
composite z-score [4]: 0.984
composite z-score [5]: 0.734
composite z-score [6]: 0.377
z-score [7]: 0.293
composite z-score (Lefty1): 0.565
composite z-score [8]: 1.1
z-score [9]: -1.31 (inactive)
composite z-score [10]: 0.332
z-score [11]: -0.35 (inactive)
z-score [12]: 0.65 (inactive)
z-score [13]: -0.205 (inactive)
z-score [14]: 0.671 (inactive)
composite z-score [15]: 0.105
composite z-score [16]: 0.0051
composite z-score (Torsin-1A (Homo sapiens) [17]): 1.96
composite z-score (Torsin-1A (Homo sapiens) [18]): 0.675
composite z-score [19]: 1.23

CN1C(=O)C2C=CC(C(O)c3cc(C(F)(F)F)cc(C(F)(F)F)c3)N(Nc3ccccc3)C2C1=O (stereo not given)
composite z-score [1]: 0.581
composite z-score [2]: 0.737
composite z-score [3]: 0.99
composite z-score [4]: -0.35
composite z-score [5]: -0.101
composite z-score [6]: -0.419
z-score [7]: 0.587
composite z-score (Lefty1): 0.302
composite z-score [8]: 0.225
z-score [9]: 0.787 (inactive)
composite z-score [10]: -0.253
z-score [11]: -0.73 (inactive)
z-score [12]: 0.329 (inactive)
z-score [13]: 0.626 (inactive)
z-score [14]: -0.0455 (inactive)
composite z-score [15]: 0.0416
composite z-score [16]: -0.128
composite z-score (Torsin-1A (Homo sapiens) [17]): -1.74
composite z-score (Torsin-1A (Homo sapiens) [18]): 1.13
composite z-score [19]: -0.145

COc1cc2c(cc1O)C(c1ccc(CN3CCCC3)cc1)N(C)CC2 (stereo not given)
composite z-score [1]: -1.52
composite z-score [2]: -2.03
composite z-score [3]: -0.489
composite z-score [4]: 0.109
composite z-score [5]: -0.843
composite z-score [6]: -0.324
z-score [7]: 0.563
composite z-score (Lefty1): -1.17
composite z-score [8]: 0.434
z-score [9]: -0.831 (inactive)
composite z-score [10]: -0.0821
z-score [11]: -0.383 (inactive)
z-score [12]: 0.374 (inactive)
z-score [13]: -0.231 (inactive)
z-score [14]: -0.0347 (inactive)
composite z-score [15]: -0.317
composite z-score [16]: -0.237
composite z-score (Torsin-1A (Homo sapiens) [17]): -0.508
composite z-score (Torsin-1A (Homo sapiens) [18]): 0.081
composite z-score [19]: -0.0838
